Out of some 5,500 compounds screened, about 2,000 (36%) were called active. Inconclusive results (about 18%) are left out. Rule as the data show it: active = normalized growth mostly below about 0.91 (no sharp cut-off); inconclusive = no clear call, values can overlap the other calls; inactive = mostly above about 0.92. This is one part of the list.
Test: chemical genetic growth profiling, strain panel (AID 1159580);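 also: tested at 20 µM; growth read once vehicle control cultures reached saturation at 30 °C; 1 = growth at the plate median or of vehicle wells; lower values mean less growth of the strain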
Settings: growth OD

Measured: normalized growth

O=C(CCBr)N1CCN(C(=O)CCBr)CC1
inactive: S. cerevisiae deletion strains, locus YJR066W, strain TOR1, stronger effect = lower value 0.961 | S. cerevisiae deletion strains, locus YKL009W, strain mrt4, stronger effect = lower value 0.993 | S. cerevisiae deletion strains, locus YKL068W, stronger effect = lower value 1 | S. cerevisiae deletion strains, locus YKL085W, strain MDH1 (second series), stronger effect = lower value 1.01 | S. cerevisiae deletion strains, locus YKL085W, strain MDH1, stronger effect = lower value 1.01 | S. cerevisiae deletion strains, locus YKL160W, strain elf1, stronger effect = lower value 1.03 | S. cerevisiae deletion strains, locus YKL190W, strain CNB1, stronger effect = lower value 1 | S. cerevisiae deletion strains, locus YKR001C, strain vps1, stronger effect = lower value 0.997 | S. cerevisiae deletion strains, locus YKR026C, strain gcn3, stronger effect = lower value 1.01 | S. cerevisiae deletion strains, locus YKR091W, strain srl3, stronger effect = lower value 1.01 | S. cerevisiae deletion strains, locus YLL001W, strain dnm1, stronger effect = lower value 1.01 | S. cerevisiae deletion strains, locus YLL026W, stronger effect = lower value 1.01 | S. cerevisiae deletion strains, locus YLL041C, strain sdh2, stronger effect = lower value 1.01 | S. cerevisiae deletion strains, locus YLR027C, strain aat2, stronger effect = lower value 1.02 | S. cerevisiae deletion strains, locus YLR039C, strain RIC1, stronger effect = lower value 1 | S. cerevisiae deletion strains, locus YLR058C, strain SHM2, stronger effect = lower value 1.01 | S. cerevisiae deletion strains, locus YLR102C, strain apc9, stronger effect = lower value 0.991 | S. cerevisiae deletion strains, locus YLR113W, strain HOG1, stronger effect = lower value 0.979 | S. cerevisiae deletion strains, locus YLR221C, strain rsa3, stronger effect = lower value 1.01 | S. cerevisiae deletion strains, locus YLR258W, strain gsy2, stronger effect = lower value 1.02 | S. cerevisiae deletion strains, locus YLR262C, strain YPT6 (second series), stronger effect = lower value 1.03 | S. cerevisiae deletion strains, locus YLR262C, strain YPT6, stronger effect = lower value 1.02 | S. cerevisiae deletion strains, locus YLR268W, strain sec22, stronger effect = lower value 1 | S. cerevisiae deletion strains, locus YLR320W, strain mms22, stronger effect = lower value 1.03 | S. cerevisiae deletion strains, locus YLR330W, strain CHS5, stronger effect = lower value 1.01 | S. cerevisiae deletion strains, locus YLR342W, strain FKS1 (second series), stronger effect = lower value 1 | S. cerevisiae deletion strains, locus YLR342W, strain FKS1, stronger effect = lower value 1.02 | S. cerevisiae deletion strains, locus YLR357W, strain rsc2, stronger effect = lower value 1 | S. cerevisiae deletion strains, locus YLR370C, strain arc18, stronger effect = lower value 1.02 | S. cerevisiae deletion strains, locus YLR371W, strain rom2, stronger effect = lower value 0.991 | S. cerevisiae deletion strains, locus YLR384C, strain iki3, stronger effect = lower value 1.02 | S. cerevisiae deletion strains, locus YLR418C, strain cdc73, stronger effect = lower value 1.01 | S. cerevisiae deletion strains, locus YML016C, strain PPZ1, stronger effect = lower value 1.01 | S. cerevisiae deletion strains, locus YML032C, strain rad52, stronger effect = lower value 1 | S. cerevisiae deletion strains, locus YML120C, strain ndi1, stronger effect = lower value 1.02 | S. cerevisiae deletion strains, locus YML124C, strain tub3, stronger effect = lower value 0.991 | S. cerevisiae deletion strains, locus YMR058W, strain fet3, stronger effect = lower value 1.01 | S. cerevisiae deletion strains, locus YMR078C, strain ctf18, stronger effect = lower value 1.01 | S. cerevisiae deletion strains, locus YMR125W, strain sto1, stronger effect = lower value 1.03 | S. cerevisiae deletion strains, locus YMR129W, stronger effect = lower value 1.02 | S. cerevisiae deletion strains, locus YMR205C, strain PFK2, stronger effect = lower value 1.03 | S. cerevisiae deletion strains, locus YMR223W, strain ubp8, stronger effect = lower value 0.999 | S. cerevisiae deletion strains, locus YMR231W, strain pep5, stronger effect = lower value 1.03 | S. cerevisiae deletion strains, locus YMR307W, strain GAS1, stronger effect = lower value 0.993 | S. cerevisiae deletion strains, locus YNL067W, strain RPL9B, stronger effect = lower value 1.01 | S. cerevisiae deletion strains, locus YNL071W, strain lat1, stronger effect = lower value 1.02 | S. cerevisiae deletion strains, locus YNL128W, strain TEP1, stronger effect = lower value 1.01 | S. cerevisiae deletion strains, locus YNL153C, strain GIM3, stronger effect = lower value 1.02 | S. cerevisiae deletion strains, locus YNL183C, strain NPR1, stronger effect = lower value 0.936 | S. cerevisiae deletion strains, locus YNL209W, strain ssb2, stronger effect = lower value 1.02 | S. cerevisiae deletion strains, locus YNL233W, strain BNI4, stronger effect = lower value 1 | S. cerevisiae deletion strains, locus YNL248C, strain rpa49, stronger effect = lower value 1.01 | S. cerevisiae deletion strains, locus YNL250W, strain rad50, stronger effect = lower value 1.01 | S. cerevisiae deletion strains, locus YNL271C, strain bni1, stronger effect = lower value 0.999 | S. cerevisiae deletion strains, locus YNL298W, strain CLA4, stronger effect = lower value 1.01 | S. cerevisiae deletion strains, locus YNL307C, strain MCK1, stronger effect = lower value 0.997 | S. cerevisiae deletion strains, locus YNL322C, strain KRE1 (second series), stronger effect = lower value 1.01 | S. cerevisiae deletion strains, locus YNL322C, strain KRE1, stronger effect = lower value 1.01 | S. cerevisiae deletion strains, locus YNR049C, strain mso1, stronger effect = lower value 1.01 | S. cerevisiae deletion strains, locus YNR052C, strain pop2, stronger effect = lower value 1 | S. cerevisiae deletion strains, locus YOL006C, strain TOP1, stronger effect = lower value 1.02 | S. cerevisiae deletion strains, locus YOL012C, strain htz1 0.666 | S. cerevisiae deletion strains, locus YOL147C, strain pex11, stronger effect = lower value 0.998 | S. cerevisiae deletion strains, locus YOR001W, strain rrp6, stronger effect = lower value 1.01 | S. cerevisiae deletion strains, locus YOR061W, strain CKA2, stronger effect = lower value 1.01 | S. cerevisiae deletion strains, locus YOR069W, strain VPS5, stronger effect = lower value 1.01 | S. cerevisiae deletion strains, locus YOR070C, strain gyp1, stronger effect = lower value 1.02 | S. cerevisiae deletion strains, locus YOR080W, strain dia2, stronger effect = lower value 1.02 | S. cerevisiae deletion strains, locus YOR083W, strain WHI5, stronger effect = lower value 1.02 | S. cerevisiae deletion strains, locus YOR106W, strain vam3, stronger effect = lower value 1.02 | S. cerevisiae deletion strains, locus YOR136W, strain idh2, stronger effect = lower value 0.998 | S. cerevisiae deletion strains, locus YOR144C, strain elg1, stronger effect = lower value 0.993 | S. cerevisiae deletion strains, locus YOR184W, strain ser1, stronger effect = lower value 0.998 | S. cerevisiae deletion strains, locus YOR231W, strain MKK1, stronger effect = lower value 0.985 | S. cerevisiae deletion strains, locus YOR265W, strain rbl2, stronger effect = lower value 1.01 | S. cerevisiae deletion strains, locus YOR270C, strain vph1, stronger effect = lower value 1.08 | S. cerevisiae deletion strains, locus YOR290C, strain snf2, stronger effect = lower value 1 | S. cerevisiae deletion strains, locus YOR316C, strain cot1, stronger effect = lower value 0.999 | S. cerevisiae deletion strains, locus YPL051W, strain arl3, stronger effect = lower value 1.02 | S. cerevisiae deletion strains, locus YPL078C, strain atp4, stronger effect = lower value 1.01 | S. cerevisiae deletion strains, locus YPL106C, strain sse1, stronger effect = lower value 1.03 | S. cerevisiae deletion strains, locus YPL240C, strain hsp82, stronger effect = lower value 1.02 | S. cerevisiae deletion strains, locus YPL241C, strain CIN2, stronger effect = lower value 1.01 | S. cerevisiae deletion strains, locus YPL256C, strain CLN2, stronger effect = lower value 0.996 | S. cerevisiae deletion strains, locus YPR119W, strain clb2, stronger effect = lower value 0.994 | S. cerevisiae deletion strains, locus YPR141C, strain kar3, stronger effect = lower value 0.992 | S. cerevisiae deletion strains, locus YPR163C, strain tif3, stronger effect = lower value 0.994 | S. cerevisiae deletion strains, locus YPR167C, strain met16, stronger effect = lower value 1.01 | S. cerevisiae deletion strains, strain wtn01, stronger effect = lower value 0.989 | S. cerevisiae strains, strain wild type, stronger effect = lower value 1.01
